A selection: hits, their analogues and other compounds. The true share with any hit is near 2.4%.
Cruzain noTriton – cruzain (T. cruzi) inhibition without detergent. P25779. actives 2.3% (n = 200,000). purified cruzain, Z-FR-AMC fluorescence, no detergent. Potency, µM, usual class: inhibitors; note: nearly all actives have a fitted effect of over 40% in size
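Detergent-free condition (0.00005% Triton X-100) in acetate buffer pH 5.5 with DTT. 1.5 nM enzyme and compound were pre-mixed 15 min, then 2 uM Z-FR-AMC substrate added; reaction progress from fluorescence change between first and third reads (60 s).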
Cruzain Triton – inhibitors of Trypanosoma cruzi cruzain with detergent. purified cruzain, Z-FR-AMC fluorescence, 0.01% Triton. Potency, µM, usual class: inhibitors. AID 1478. actives 0.43% (n = 200,000); note: nearly all actives have a fitted effect of over 40% in size
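Cysteine protease activity tested under reducing, mildly acidic conditions (100 mM sodium acetate pH 5.5, 5 mM DTT) plus 0.01% Triton X-100. Cruzain 1.5 nM; substrate Z-FR-AMC 2 uM; 15 min compound preincubation at room temperature.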
Papain counter – counter-screen for cruzain inhibitors: papain inhibition; Potency, µM, usual class: inhibitors; purified papain, Z-FR-AMC fluorescence cleavage; actives 41% (n = 410); shares compounds with Cruzain Triton; note: nearly all actives have a fitted effect of over 35% in size
Target sequence (P00784 whole entry, looked up): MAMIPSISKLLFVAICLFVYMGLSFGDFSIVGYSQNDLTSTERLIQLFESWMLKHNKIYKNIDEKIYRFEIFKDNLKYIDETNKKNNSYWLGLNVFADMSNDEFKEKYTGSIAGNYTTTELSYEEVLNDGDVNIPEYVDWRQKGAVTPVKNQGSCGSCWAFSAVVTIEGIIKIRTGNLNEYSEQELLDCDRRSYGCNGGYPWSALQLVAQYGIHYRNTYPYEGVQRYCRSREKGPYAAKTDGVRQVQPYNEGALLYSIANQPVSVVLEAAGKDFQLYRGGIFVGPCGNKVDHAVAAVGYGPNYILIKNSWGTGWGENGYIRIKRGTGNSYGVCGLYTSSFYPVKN
A number is an active result. Calls come from the whole dose curve; as a rule, active = well fitted curve in the direction sought with a large enough effect; inconclusive = small, poorly fitted or top-dose-only effect, or another doubt; inactive = no such curve, though single readings can be large; an effect the other way counts as inactive or inconclusive.

Screening COc1ccc(-c2nc(-c3ccccc3)c(-c3cccs3)[nH]2)cc1OC returned Cruzain noTriton inactive and Cruzain Triton inactive.
`Cc1ccc(NC(=O)CCS(=O)(=O)c2cc(Br)cc3c2N(C(=O)C2CC2)CC3)cc1` gave Cruzain noTriton inactive and Cruzain Triton inactive.
Screening O=S(=O)(c1cccc(C(F)(F)F)c1)N1c2ccccc2-n2cccc2[C@H]1c1cccnc1 returned Cruzain noTriton inactive and Cruzain Triton inactive.
COCCNC(=O)CSc1nnc2[nH]c(=O)cc(C)n12 was read as Cruzain noTriton inactive and Cruzain Triton inactive.
Screening O=C1OCCN1C(=O)[C@H]1[C@H](c2ccc(Cl)cc2)C(c2ccc(F)cc2)=NN1c1ccccc1 returned Cruzain noTriton inconclusive and Cruzain Triton inactive.
`COC(=O)CSc1nnc([C@H](Cc2ccccc2)NC(=O)OC(C)(C)C)o1` gave Cruzain noTriton inactive and Cruzain Triton inactive.
O=C(Cn1c2ccccc2c(=O)c2ccccc21)Nc1cccc(F)c1 was read as Cruzain noTriton inactive, Cruzain Triton 0.79µM and Papain counter inactive.
For Cc1cccc(C)c1OCCCn1c(CCNC(=O)C2CCCCC2)nc2ccccc21 the results were Cruzain noTriton inactive, Cruzain Triton 3.5µM and Papain counter inactive.
For Cc1cc[c]([Sb]2[O]C([C@H](O)[C@H](O)C(=O)O)[C@@H](CO)[O]2)cc1 (stereo not given in full) the results were Cruzain noTriton inactive and Cruzain Triton inactive.
`CCOc1ccc(CN2C(=O)c3ccccc3Sc3ccc(C(=O)NCc4ccc(C)cc4)cc32)cc1` gave Cruzain noTriton 10µM, Cruzain Triton inactive and Papain counter inactive.
Nc1c(C(=O)NCCC2=CCCCC2)sc2ccc(S(=O)(=O)N3CCCCC3)cc12 was read as Cruzain noTriton 12.6µM, Cruzain Triton 3.55µM and Papain counter inactive.
For O=C(NC(=S)Nc1cccc(Cl)c1N1CCCC1)c1ccc(-c2cccc([N+](=O)[O-])c2)o1 the results were Cruzain noTriton 3.16µM, Cruzain Triton inactive and Papain counter inactive.
Screening COc1ccc(C(=O)Nc2cc(C)c(O)c(-c3nc4ccccc4s3)c2)cc1OC returned Cruzain noTriton inactive and Cruzain Triton inactive.
`CN(C(=O)c1nn(C)c2c1COc1ccccc1-2)c1cccc(C(F)(F)F)c1` gave Cruzain noTriton inactive and Cruzain Triton inactive.
`O=C(NCCc1nc2ccccc2n1CCCCOc1ccccc1)C1CCCCC1` gave Papain counter 25.1µM.
Screening COc1ccc(-c2nn3c(-c4ccccn4)nnc3s2)cc1OC returned Cruzain noTriton inactive and Cruzain Triton inactive.
Screening C=C(C)Cn1c(SCC)nc2ccccc2c1=O returned Cruzain noTriton inactive and Cruzain Triton inactive.
`CCOC(=O)c1csc(NC(=O)c2ccc(S(=O)(=O)N(C)C)cc2)n1` gave Cruzain noTriton inactive and Cruzain Triton inactive.
For Cc1ccc(C(=O)N/C(=C\c2cccc([N+](=O)[O-])c2)C(=O)OCN2C(=O)c3ccccc3C2=O)cc1 the results were Cruzain noTriton 15.8µM, Cruzain Triton 0.891µM and Papain counter inactive.
For COc1ccc(CCC(=O)NCc2ccc3c(c2)CCN3C(=O)c2cccc(C)c2)cc1 the results were Cruzain noTriton inactive and Cruzain Triton inactive.
Screening COc1cccc(-c2nn3c(-c4cc(C)[nH]n4)nnc3s2)c1 returned Cruzain noTriton inactive, Cruzain Triton inactive and Papain counter inactive.
For CCOc1ccc(NC(=O)CC2C(=O)N(c3ccc(F)cc3)C(=O)N2CCc2sccc2C)cc1 (stereo not given) the results were Cruzain noTriton inactive and Cruzain Triton inactive.
COc1ccccc1CNC(=O)c1cnc2sc(N3CCCCCC3)nn2c1=O was read as Cruzain noTriton inactive and Cruzain Triton inactive.
For CCn1c(CCCNC(=O)c2ccc(F)cc2)nc2ccccc21 the results were Cruzain noTriton inactive and Cruzain Triton inactive.
Screening COc1cccc2c1[C@@H]1CN(CCCCn3c(=O)[nH]c4c(sc5ncc(-c6ccccc6)nc54)c3=O)C[C@@H]1CO2 returned Cruzain noTriton inconclusive, Cruzain Triton 28.2µM and Papain counter inactive.
Screening O=C(CCN1C(=O)/C(=C\c2cccs2)SC1=S)Nc1nccs1 returned Cruzain noTriton inactive and Cruzain Triton inactive.
For Cc1ccc(C(=O)NCCn2c(N)c(C#N)c3nc4ccccc4nc32)cc1 the results were Cruzain noTriton inconclusive, Cruzain Triton inactive and Papain counter 28µM.
Screening O=C(Nc1ccc(O)c(-c2nc3ccccc3s2)c1)C1=COCCO1 returned Cruzain noTriton inactive and Cruzain Triton inactive.
Screening FC(F)Sc1ccc(N=C2NN=C(c3ccc4c(c3)OCCO4)CS2)cc1 returned Cruzain noTriton 3.2µM, Cruzain Triton inactive and Papain counter inactive.
Screening COCC(C)NC(=O)Cn1c(SCc2ccccc2)nc2ccccc21 (stereo not given) returned Papain counter inactive.
`O=C(Nc1ccc(OC(F)(F)F)cc1)NC1COc2ccccc2C1` (stereo not given) gave Cruzain noTriton inactive and Cruzain Triton inactive.
Screening CCn1c(=N)c(C(=O)NC2CCCC2)cc2c(=O)n3ccccc3nc21 returned Cruzain noTriton inactive and Cruzain Triton inactive.
Cc1ccc(NC(=O)CCc2nc(-c3ccccc3F)no2)c(C)c1 was read as Cruzain noTriton inactive and Cruzain Triton inactive.
CC(C)(C)C(=O)Nc1cc(-c2cccc(Br)c2)nn1-c1ccccc1 was read as Cruzain noTriton inactive and Cruzain Triton inactive.
`Cc1ccc(C)c(NC(=O)CCc2c(C)nn(-c3ccc(N4CCCC4)nn3)c2C)c1` gave Cruzain noTriton inactive and Cruzain Triton inactive.
Screening Cc1c(C(=O)N/N=C/c2ccccc2)[nH]c2ccc(Cl)cc12 returned Cruzain noTriton inactive and Cruzain Triton inactive.
Screening COc1ccc2[nH]c(=O)c(CN(C3CCCCC3)C(c3nnnn3Cc3ccco3)C(C)C)cc2c1 (stereo not given) returned Cruzain noTriton inconclusive and Cruzain Triton inactive.
O=C(Nc1ccc(Cl)cc1Cl)c1cc(S(=O)(=O)N2CCC3(CC2)OCCO3)ccc1F was read as Cruzain noTriton inactive and Cruzain Triton inactive.
COc1ccc(NC(=O)c2c(N)c(C(=O)c3ccc(OC)cc3)n3ccccc23)cc1 was read as Cruzain noTriton inactive and Cruzain Triton inactive.
For O=c1c2ccccc2n(Cc2ccccc2F)c(=O)n1-c1cccc(F)c1 the results were Cruzain noTriton inactive and Cruzain Triton inactive.
For COc1ccc(Nc2c3c(nc4nncn24)CCC3)cc1Cl the results were Cruzain noTriton inactive and Cruzain Triton inactive.
O=c1c(-c2cccs2)nc2cnc(Oc3ccccc3)nc2n1Cc1cccs1 was read as Cruzain noTriton inconclusive and Cruzain Triton inactive.
`Cc1ccc(C)c2nc3sc(C(=O)N4CCCc5ccccc54)c(N)c3cc12` gave Cruzain noTriton inactive and Cruzain Triton inactive.
COc1ccc(Br)cc1C1CC(=O)N2CN(C)CSC2=C1C#N (stereo not given) was read as Cruzain noTriton inactive and Cruzain Triton inactive.
Cn1ncc(Br)c1C(=O)N/N=C/c1cccc(OC2CSC2)c1 was read as Cruzain noTriton inactive and Cruzain Triton inactive.
For OCC(CO)(CBr)CBr the results were Cruzain noTriton inactive and Cruzain Triton inactive.
For CCOc1ccc(-c2cc(C(=O)Nc3ccc4c(c3)OCCO4)c3ccccc3n2)cc1 the results were Cruzain noTriton inconclusive and Cruzain Triton inactive.
